According to PubChem BioAssay (NCI):
Compounds without any hit were thinned out: in the full panel of roughly 83,000, 20% have a hit.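 Values shown are percent growth following 48 h exposure of cells in 96-well plates to a single concentration of compound; below 10 was considered active.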 Active and inactive are the calls of the source.

Tested on: CCRF-CEM leukemia
Experiment: NCI-60 one-dose screen, 48 h (100 = growth as untreated, 0 = no growth, -100 = all killed)
Conditions: 10 µM unless noted

SMILES	growth
C#CCNC(=O)c1cccc2c1cc(C)n2-c1nc2c(c(NCc3ccccc3)n1)CCCC2	5.3% (active)
COc1ccccc1NC(=O)C1CC(c2ccc(F)cc2)=NO1 (configuration not stated)	104% (inactive)
O=C1Nc2cc(-c3ccc(NC(=O)c4ccccc4)cc3)ccc2/C1=C/c1ccc[nH]1	92.4% (inactive)
C=CC(=O)N[C@@H](/C=C/C(=O)OCC)Cc1ccc(-c2cc(Cl)cc(Cl)c2)cc1	17.2% (inactive)
Cc1ccc(NC(=O)c2cc(-c3nc4ccccc4s3)c(=O)n(NS(=O)(=O)c3ccc(Cl)cc3)c2N)cc1	104% (inactive)
O=C1Nc2cc(-c3ccc(NC(=O)C4CC4)cc3)ccc2/C1=C/c1ccc[nH]1	98.7% (inactive)
O=S(=O)(NCCNc1nccc(-c2c(-c3cccc(F)c3)nc3sccn23)n1)c1ccccc1	33.6% (inactive)
O=C(NCCNc1nccc(-c2c(-c3cccc(F)c3)nc3sccn23)n1)c1ccc(Cl)cc1	58.2% (inactive)
COc1cc2oc(-c3cccc(C(=O)Nc4ccc(Cl)cc4)c3)cc(=O)c2c(O)c1OC	75.6% (inactive)
O=C1OC(Cc2ccccc2)C1c1ccccc1 (configuration not stated)	109% (inactive)
CC(=O)Nc1ccc(-n2cnc3cc(-c4ccc(OCCN5CCCCC5)cc4)ccc32)cc1	54.8% (inactive)
O=C(N/N=C/c1ccc(Oc2ccccc2)cc1)c1cnn2c1NC(c1ccccc1)C2 (configuration not stated)	67.5% (inactive)
CCN(CC)CC[n+]1cc2cc(OC)c(OC)cc2c2ccc3cc4c(cc3c21)OCO4	1.03% (active)
O=Cc1cc2ccccc2nc1Oc1ccc(C(F)(F)F)cc1	6.98% (active)
Cc1cc2nc3c4cc(C=O)ccc4n(CCN(C)C)c3nc2cc1C	21.7% (inactive)
N#Cc1cccc(-c2ccc3c(c2)NC(=O)/C3=C\c2ccc[nH]2)c1	69.7% (inactive)
CCc1c(Cl)nc(N)nc1Nc1ccc(C)c(C)c1	100% (inactive)
COc1cc(NC(C)CCCNC(=O)CCC(=O)NCCCNCCCCCCCCCCNCCCNC(=O)CCC(=O)NCCCC(C)Nc2cc(OC)cc3cccnc23)c2ncccc2c1 (configuration not stated)	66.6% [8 µM] (inactive)
Cc1ccccc1NS(=O)(=O)c1cccc(C(=O)Nc2ccc(Br)cc2)c1	42.4% [25 µM] (inactive)
COc1cc(/C=C\C(=O)O)ccc1OCc1ccccc1	98.3% (inactive)
CCCCCCCCOc1ccc(/C=N/Nc2cc(C)nc3ccc(Br)cc23)cc1	7.66% (active)
S=c1cc(S)c2cc(Br)ccc2[nH]1	100% (inactive)
CCOC(=O)CSc1nc2ccccc2c(=O)n1Cc1ccc(S(N)(=O)=O)cc1	97.1% (inactive)
C=C1C(=O)O[C@H]2[C@H]1CC/C(COC(=O)NCc1c[nH]c3ccc(Cl)cc13)=C\CC[C@@]1(C)O[C@@H]21	-11.1% (active)

Tested on: MOLT-4 leukemia
Experiment: as above
Conditions: 10 µM unless noted

SMILES	growth
COc1ccc(C/C(=C(\C)c2ccc(OCCN3CCCC3)cc2)c2ccc(OCCN3CCCC3)cc2)cc1	-17.5% (active)
CCOC(=O)Oc1c(OC)cc(C(=O)c2ccc(OC)c(O)c2OC)cc1OC	28.1% (inactive)
CCCCOc1ccc(/C(C)=N/Nc2cc(C)nc3ccc(Br)cc23)cc1	83.5% (inactive)
O=[N+]([O-])c1cc(Br)c2cccc3c2c1CC3	104% (inactive)
CC(Oc1ccc(C(=O)O)cc1C(F)(F)F)c1ccc(Oc2ccccc2)cn1 (configuration not stated)	106% (inactive)
CCN1CCN(CCNc2nccc(-c3c(-c4cccc(OC)c4)nc4occn34)n2)S1(=O)=O	89% (inactive)
Cn1c2ccccc2c2c3c(c4c5ccccc5n(C)c4c21)C(=O)OC3	89.7% (inactive)
COc1cc2c(cc1OC)C(=O)/C(=C/c1cc(C)c(O)c(C)c1)S2	24.5% (inactive)
O=C(/C=C/c1ccc(F)cc1)c1ccc(NC(=O)N2CCN(c3cc4c(cc3F)c(=O)c(C(=O)O)cn4C3CC3)CC2)cc1	99.5% (inactive)
O=C1c2ccc3c4c(ccc(c24)C(=O)N1CCCNCc1ccccc1Cl)C(=O)N(CCCNCc1ccccc1Cl)C3=O	-24.4% (active)
Cc1cccc(NC(=O)Nc2ccc(-n3cnc4cc(-c5ccc(O)cc5)ccc43)cc2)c1	13.1% (inactive)
c1ccc(-c2cn3c(ccc4ccccc43)n2)cc1	57.8% (inactive)
COc1cc2oc(-c3cccc(C(=O)Nc4ccccc4)c3)cc(=O)c2c(O)c1OC	99.7% (inactive)
Cc1ccc(/C=N/NC(=O)CSc2nc3ccccc3c(=O)n2Cc2ccc(S(N)(=O)=O)cc2)cc1	86.8% (inactive)
C#CCNC(=O)c1cccc2c1cc(C)n2-c1nc2c(c(NCc3ccccc3)n1)CCCC2	-8.18% (active)
COc1ccccc1NC(=O)C1CC(c2ccc(F)cc2)=NO1 (configuration not stated)	103% (inactive)
O=C1Nc2cc(-c3ccc(NC(=O)c4ccccc4)cc3)ccc2/C1=C/c1ccc[nH]1	92.8% (inactive)
C=CC(=O)N[C@@H](/C=C/C(=O)OCC)Cc1ccc(-c2cc(Cl)cc(Cl)c2)cc1	1.95% (active)
Cc1ccc(NC(=O)c2cc(-c3nc4ccccc4s3)c(=O)n(NS(=O)(=O)c3ccc(Cl)cc3)c2N)cc1	97.9% (inactive)

SMILES	growth
O=C1Nc2cc(-c3ccc(NC(=O)C4CC4)cc3)ccc2/C1=C/c1ccc[nH]1	94.7% (inactive)
O=S(=O)(NCCNc1nccc(-c2c(-c3cccc(F)c3)nc3sccn23)n1)c1ccccc1	16.6% (inactive)
O=C(NCCNc1nccc(-c2c(-c3cccc(F)c3)nc3sccn23)n1)c1ccc(Cl)cc1	65.7% (inactive)
COc1cc2oc(-c3cccc(C(=O)Nc4ccc(Cl)cc4)c3)cc(=O)c2c(O)c1OC	74.1% (inactive)
O=C1OC(Cc2ccccc2)C1c1ccccc1 (configuration not stated)	101% (inactive)
CC(=O)Nc1ccc(-n2cnc3cc(-c4ccc(OCCN5CCCCC5)cc4)ccc32)cc1	73.1% (inactive)
O=C(N/N=C/c1ccc(Oc2ccccc2)cc1)c1cnn2c1NC(c1ccccc1)C2 (configuration not stated)	75.1% (inactive)
CCN(CC)CC[n+]1cc2cc(OC)c(OC)cc2c2ccc3cc4c(cc3c21)OCO4	-5.52% (active)
O=Cc1cc2ccccc2nc1Oc1ccc(C(F)(F)F)cc1	60.5% (inactive)
Cc1cc2nc3c4cc(C=O)ccc4n(CCN(C)C)c3nc2cc1C	9.19% (active)
N#Cc1cccc(-c2ccc3c(c2)NC(=O)/C3=C\c2ccc[nH]2)c1	68.2% (inactive)
CCc1c(Cl)nc(N)nc1Nc1ccc(C)c(C)c1	94.4% (inactive)
COc1cc(NC(C)CCCNC(=O)CCC(=O)NCCCNCCCCCCCCCCNCCCNC(=O)CCC(=O)NCCCC(C)Nc2cc(OC)cc3cccnc23)c2ncccc2c1 (configuration not stated)	76.8% [8 µM] (inactive)
Cc1ccccc1NS(=O)(=O)c1cccc(C(=O)Nc2ccc(Br)cc2)c1	26.9% [25 µM] (inactive)
COc1cc(/C=C\C(=O)O)ccc1OCc1ccccc1	96.3% (inactive)
CCCCCCCCOc1ccc(/C=N/Nc2cc(C)nc3ccc(Br)cc23)cc1	58% (inactive)
S=c1cc(S)c2cc(Br)ccc2[nH]1	98.7% (inactive)
CCOC(=O)CSc1nc2ccccc2c(=O)n1Cc1ccc(S(N)(=O)=O)cc1	104% (inactive)
C=C1C(=O)O[C@H]2[C@H]1CC/C(COC(=O)NCc1c[nH]c3ccc(Cl)cc13)=C\CC[C@@]1(C)O[C@@H]21	3.46% (active)
